Measurements taken from ChEMBL document CHEMBL1157539, “Thousands of chemical starting points for antimalarial lead identification” (Nature, 2010).

Assays:
Format in all cases: functional
Plasmodium falciparum [1] = assay: GSK_TCMDC: Inhibition of Plasmodium falciparum 3D7 in whole red blood cells, using parasite LDH activity as an index of growth. Test compounds present at 2uM
Plasmodium falciparum [2] = assay: GSK_TCMDC: Inhibition of Plasmodium falciparum Dd2 in whole red blood cells, using parasite LDH activity as an index of growth. Test compounds present at 2uM
HepG2 = assay: GSK_TCMDC: Percent inhibition of human HepG2 cell line. Test compounds present at 10uM.

| Structure (SMILES) | Inhibition (Plasmodium falciparum [1]) [%] | Inhibition (Plasmodium falciparum [2]) [%] | Inhibition (HepG2) [%] |
| --- | --- | --- | --- |
| O=C(/C=C/c1ccc(Cl)c(Cl)c1)N1CCC(CN2CCC(Cc3cc4ccccc4[nH]3)CC2)CC1 | 96 | 56 | 49 |
| CN(CCc1ccccn1)Cc1ccc(-c2ccc(-c3nc4ccccc4[nH]3)s2)cc1 | 100 | 48 | 29 |
| O=C(Cc1c[nH]cn1)Nc1cccc(-c2cccc(-c3nc4ccccc4[nH]3)c2)c1 | 97 | 60 | 24 |
| N#Cc1cccc(NC(=O)NC2CCN(CCCCCNC(=O)/C=C/c3ccc(Cl)c(Cl)c3)CC2)c1 | 100 | 7 | 31 |
| CCc1nc(N)nc(N)c1-c1ccc(F)c(F)c1 | 98 | 0 | 58 |
| COc1ccc(Cc2c(N)nc3nc(N)nc(N)c3c2C)cc1.Cl | 94 | 3 | 64 |
| COc1ccc(CNC(=N)Nc2nc(-c3ccc(OCCCn4ccnc4)cc3)cs2)cc1.Cl | 100 | 67 | 15 |
| O=C(N[C@H]1CCN(Cc2ccc(OCCCN3CCCCC3)cc2)C1)c1ccc(Cl)c(Cl)c1 | 100 | 36 | 27 |
| O=C(Nc1ccc(OC2CCN(Cc3ccco3)C2)c(Cl)c1)c1ccc2ncccc2c1.O=C(O)C(F)(F)F (configuration not stated) | 92 | 42 | 1 |
| CO/C(=C\C=C\c1cc2cc(Cl)c(Cl)cc2[nH]1)C(=O)NCCCN1CCN(c2cccc(OC)c2)CC1 | 100 | 93 | 61 |
| O=C(Nc1ccnc(N2CCCN(Cc3cccc(O)c3)CC2)c1)c1ccc(F)cc1.O=C(O)C(F)(F)F | 90 | 3 | 12 |
| CCC[C@@H]([C@@H](CC1CCCCC1)C(=O)N[C@H](C(=O)Nc1nccs1)C(C)(C)SCCOCCOCC)N(O)C=O | 100 | 97 | 40 |
| Cl.Oc1cccc(Nc2ccnc3cc(-c4cc5ccccc5o4)ccc23)c1 | 100 | 71 | 9 |
| N#Cc1ccc(CN2CCC(Oc3ccc(NC(=O)c4ccco4)cc3Cl)CC2)cc1.O=C(O)C(F)(F)F | 95 | 96 | 7 |
| C=CCNC(=O)C(C)c1ccc2cc(OC)ccc2c1 (configuration not stated) | 92 | 90 | 4 |
| CCCC(C)NC(=O)[C@H](Cc1ccccc1)NC(=O)c1ccc(O)c(-c2ccc(OC)cc2)c1 (some centres not stated) | 85 | 1 | 12 |
| CCCc1ccc(-c2csc(NC(=O)c3ccc([N+](=O)[O-])o3)n2)cc1 | 85 | 13 | 72 |
| O=C(NC1CCN(Cc2ccccc2)CC1)c1ccc(-c2nc3cc4ccccc4cc3[nH]2)s1 | 99 | 25 | 13 |
| Br.Oc1ccccc1CCNCC1CCc2ccccc2C1 (configuration not stated) | 98 | 98 | 37 |
| CCCc1ccc(N2C(N)=NC(N)=NC2(C)C)cc1.Cl | 94 | 0 | 59 |
| O=C(/C=C/c1ccc(Cl)c(Cl)c1)NCCCCCN1CCC(CCNC(=O)Cc2ccc(Cl)cc2)CC1 | 83 | 0 | 45 |
| COc1ccc(CN(C)CCCOc2ccc(NC(=O)c3cccc4c(=O)c5cccc(F)c5[nH]c34)cc2)cc1OC | 100 | 96 | 6 |
| Cc1cccc2nc(-c3cccc(-c4cccc(CNCCc5ccncc5)c4)c3)[nH]c12.O=C(O)C(F)(F)F | 100 | 99 | 20 |
| O=C(Nc1nc(-c2ccccn2)cs1)c1ccc(S(=O)(=O)N2CCc3ccccc32)cc1 | 89 | 15 | 47 |
| c1ccc2cc3c(Nc4ccc(N5CCCCC5)cc4)ccnc3cc2c1 | 100 | 36 | 21 |
| CN1CCOc2ccc(Nc3nnc(-c4cccc(-c5cccnc5)c4)o3)cc2C1 | 100 | 100 | 0 |
| CCc1cc(-c2onc(C(F)(F)F)c2-c2ccccc2)c(O)cc1OC | 98 | 73 | 16 |
| O=C(C=Cc1ccc(Cl)c(Cl)c1)NCCCCCN1CCC(CCCNS(=O)(=O)c2ccc(F)cc2)CC1 | 93 | 20 | 52 |
| O=C(O)C(F)(F)F.Oc1ccc(CCNc2nc(NCCCOc3ccccc3-c3cccc(C(F)(F)F)c3)nc(N3CCNCC3)n2)cc1 | 93 | 5 | 24 |
